# Laboratory results taken from PMC4552634, “A New Set of Chemical Starting Points with Plasmodium falciparum Transmission-Blocking Potential for Antimalarial Drug Discovery” (PLoS ONE, 2015).
# About 3,200 (25%) of roughly 13,000 compounds showed an effect of 50% or more. The list shows a part of the results.
# Tested on: P. falciparum stage V gametocytes
# Parameters: BacTiter-Glo ATP luminescence viability of purified stage V gametocytes in 384-well plates, per cent inhibition versus DMSO
# Conditions: 48 h, 5 µM; inhibitor
row,Compound,% Inhibition
1,Cc1cccc2[nH]c(-c3cccc(-c4cccc(NC(=O)c5cnccc5C(F)(F)F)c4)c3)nc12 [TCMDC-137118],53.02%
2,O=S(=O)(NC1CCN(c2ccnc3cc(Cl)ccc23)C1)c1ccc(F)cc1 (stereo not drawn) [TCMDC-133654],5.841%
3,c1ccc(Cn2nnnc2-c2cccc(Nc3ccnc4cc(-c5nccs5)ccc34)c2)cc1 [TCMDC-138337],1.923%
4,O=C(NCCCCCCNCc1ccc(-c2ccccc2)cc1)Nc1ccc(Cl)c(Cl)c1 [TCMDC-140706],4.226%
5,CCN(CC)CCCNc1cc[n+]([O-])c2cc3ccccc3cc12 [TCMDC-124146],-26.87%
6,Cc1cc(NC(=O)Nc2cccc(Cl)c2Cl)c2ccccc2n1 [TCMDC-138971],10.53%
7,Cc1cc(C)nc(-n2[nH]c(C)c(Cc3ccc(C(C)(C)C)cc3)c2=O)n1 [TCMDC-125382],16.36%
8,O=C(/C=C/c1ccc(Cl)c(Cl)c1)N1CCC(NCc2ccc3[nH]ccc3c2)CC1 [TCMDC-134198],36.44%
9,Oc1ccc(CCNc2nc(NCCCOc3ccccc3-c3ccncc3)nc(N3CCNCC3)n2)cc1 [TCMDC-134138],16.05%
10,CC(C)CC1(C(=O)OC(C)(C)C)CC(C(=O)OC(C)(C)C)C(c2cccs2)N1C(=O)c1ccc(C(C)(C)C)cc1 (stereo not drawn) [TCMDC-138807],77.31%
11,CC(CN(C)C)C(=O)Nc1cccc(-c2cccc(-c3nc4ccc(F)cc4[nH]3)c2)c1 (stereo not drawn) [TCMDC-137104],-36.15%
12,Clc1ccc(OC2CCC(Cn3ccnc3)(c3ccc(Cl)cc3Cl)CC2)c(Cl)c1 (stereo not shown) [TCMDC-132089],67.21%
13,O=C(CN1CCCCC1)Nc1ccc(Nc2nccc(NCC(O)c3ccccc3)n2)cc1 (stereo not shown) [TCMDC-136469],-6.593%
14,c1ccc(-c2nc(Nc3ccncc3)sc2-c2ccccc2)cc1 [TCMDC-139027],-36.52%
15,CC(CN(C)C)C(=O)Nc1ccc(-c2ccc(-c3nc4ccc(F)cc4[nH]3)cc2)cc1 (stereo not drawn) [TCMDC-136778],6.212%
16,COc1ccc(-c2ccc(NC(=O)c3ccc(Cl)cc3)cc2)cc1CN1CCCN(C)CC1 [TCMDC-132510],104.3%
17,Cc1cccc2nc(-c3ccc(-c4cccc(C(=O)NCCc5cn(C)cn5)c4)s3)[nH]c12 [TCMDC-132498],-19.19%
18,CN1CCN(CC(=O)Nc2cccc(-c3ccc(-c4nc5ccc(C(F)(F)F)cc5[nH]4)cc3)c2)CC1 [TCMDC-136984],-3.609%
19,O=C(Nc1ccccc1Cl)N(Cc1cc(Cl)cc(Cl)c1)CC(O)COc1ccc(Cl)c(F)c1 (stereo not shown) [TCMDC-141477],10.95%
20,O=C(C1COc2ccccc2O1)N(CCCn1ccnc1)Cc1csc(-c2ccc(CNCc3ccccc3)cc2)n1 (stereo not drawn) [TCMDC-141813],25.07%
21,O=C(NCCCCN1CCC(c2ccc3c(c2OCCO)CCCC3)CC1)c1sc(-c2ccc(C(F)(F)F)cc2)nc1CO [TCMDC-138776],39.12%
22,CCN(CC)CCN(Cc1ccc(-c2ccc(Cl)s2)cc1)C(=O)Cn1c(CCc2cccc(F)c2F)nc(=O)c2ccccc21 [TCMDC-141229],28.5%
23,Cc1ccc2c(NC(=O)Nc3ccc(N(C)C)cc3)cc(C)nc2c1 [TCMDC-140144],-85.96%

row,Compound,% Inhibition
1,Oc1cc(Nc2ccnc3cc(I)ccc23)c(F)cc1Cl [TCMDC-138386],-3.325%
2,CCN1CCC(N2CCC(n3c(C)nc4cc(C(F)(F)F)ccc43)CC2)CC1 [TCMDC-124671],0.4186%
3,Clc1ccc(C2CCN(CCCOc3ccc4c(c3)CCNCC4)CC2)cc1 [TCMDC-141782],72%
4,CCN1CCC(N(Cc2ccc(-c3ccc(C(F)(F)F)cc3)o2)C(=O)Cn2c(CCc3cccc(F)c3F)nc(=O)c3ccccc32)CC1 [TCMDC-141281],92.96%
5,COc1cc(C(F)(F)F)nc2c(CNCCCNc3cc(=O)c4ccccc4[nH]3)scc12 [TCMDC-141145],-12.37%
6,COc1c(C2CCN(CCCCNC(=O)c3ccc(-c4ccc(Cl)cc4)c(OCC(N)=O)c3)CC2)ccc2c1CCCC2 [TCMDC-134373],13.03%
7,CC(CNc1nc(NCC(c2ccccc2)c2ccccc2)c2[nH]cnc2n1)c1ccccc1 (stereo not shown) [TCMDC-131859],-14.76%
8,CN1CCCC(CN2CCN(Cc3ccc(-c4ccc(-c5nc6ccccc6[nH]5)s4)cc3)CC2)C1 (stereo not drawn) [TCMDC-133889],85.26%
9,COc1cc2nc(N3CCN(C(=O)c4ccco4)CC3)nc(NCc3ccccc3)c2cc1OC [TCMDC-132028],52.38%
10,CCCCCCCSc1ccc(CC(C)NCC(O)c2cccc(Cl)c2)cc1 (stereo not shown) [TCMDC-131493],21.35%
11,Nc1cccc(-c2ccc3ccnc(N)c3c2)c1 [TCMDC-136762],21.07%
12,CN(C)c1nc2cc(-n3cnc4cc(-c5ccc(Cl)cc5)sc4c3=O)ccc2n1CCCN1CCCCC1 [TCMDC-138925],34.32%
13,Cc1ncsc1CCN1C(=O)CC2(C1=O)C(=O)N(Cc1ccccc1)c1ccc(Cl)cc12 (stereo not shown) [TCMDC-136701],2.069%
14,CN(C)CCN(C)Cc1ccc(-c2ccc(NC(=O)c3cccc(C#N)c3)cc2)cc1 [TCMDC-132597],-16.52%
15,O=C1C2C3SC(c4c3ccc3ccccc43)C2C(=O)N1c1ccccc1 (stereo not shown) [TCMDC-123946],-5.395%
16,Cc1ccccc1CNCC(O)c1cccc(C(F)(F)F)c1 (stereo not shown) [TCMDC-140393],2.038%
17,CCN(CC)Cc1ccc2c(=O)cc(CCc3cccc(F)c3F)n(CC(=O)N(Cc3ccc(-c4ccc(C(F)(F)F)cc4)cc3)C(C)C)c2c1 [TCMDC-141567],74.8%
18,Cc1nn(CC(C)C)c2sc(C(=O)N3CCN(S(=O)(=O)c4ccc(C#N)cc4)CC3)cc12 [TCMDC-125045],90.92%
19,CC(O)C1CCCCN1C(=O)c1cccc(-c2ccc(-c3nc4ccccc4[nH]3)s2)c1 (stereo not drawn) [TCMDC-132332],27.09%
20,COc1ccc(CCN(Cc2cccs2)C(=O)c2cc3sccc3n2C)cc1OC [TCMDC-123572],18.98%
21,CCCCCCOc1ccc(C(=O)N[C@H]2CCN(CCCCCNC(=O)/C=C/c3ccc(Cl)c(Cl)c3)C2)cc1 [TCMDC-139564],40.4%
22,NCC1CCCN1Cc1ccc(-c2ccc(-c3nc4ccc(C(F)(F)F)cc4[nH]3)cc2)cc1 (stereo not shown) [TCMDC-132995],50.61%
23,NC1=NC(c2ccccc2)N(c2ccccc2)C(N)=N1 (stereo not drawn) [TCMDC-123669],-71.64%

row,Compound,% Inhibition
1,Cc1nn(C)c(C)c1CN(Cc1nc(-c2cccc(Oc3ccccc3)c2)oc1C)C1CC1 [TCMDC-124629],8.903%
2,O=C1CCCN1CCCNCc1ccc(-c2ccc(-c3nc4ccc(F)cc4[nH]3)s2)cc1 [TCMDC-132756],-11.94%
3,Cc1cc2cc(/C=C/C(=O)NC3CCC(CCN4CCc5ccc(C#N)cc5CC4)CC3)ccc2[nH]1 (stereo not drawn) [TCMDC-139673],-19.51%
4,O=C(Nc1cccc(-c2cccc(-c3nc4ccccc4[nH]3)c2)c1)c1ccncc1 [TCMDC-136955],6.238%
5,O=C(CCc1cnc[nH]1)Nc1cccc(-c2ccc(-c3nc4ccc(F)cc4[nH]3)cc2)c1 [TCMDC-132154],23.15%
6,CC(=O)Nc1cc(C(=O)Nc2cccc(-c3cccc(-c4nc5c(C)cccc5[nH]4)c3)c2)ccc1C [TCMDC-137040],72.59%
7,Cc1cc(N[C@@H](C)C(=O)Nc2ccccc2)nc(NCCc2ccc(F)cc2)n1 [TCMDC-134798],30.85%
8,CCOC(=O)c1ccc(-n2c(C)cc(C=C3SC(=Nc4ccccc4)N(C4CCCC4)C3=O)c2C)cc1 [TCMDC-125697],-3.505%
9,CNC(=O)c1cnc(Nc2ccc(OCC(O)CN(C)C)cc2)nc1Nc1cccc(OC(C)C)c1 (stereo not shown) [TCMDC-141389],97.53%
10,Cc1cc(-c2ccnc(Nc3cccc(C#N)c3)n2)cc(C)c1O [TCMDC-133719],-73.96%
11,O=C(C=Cc1ccc(Cl)c(Cl)c1)NCCCCCN1CCC(CCNS(=O)(=O)c2ccc(F)cc2)CC1 [TCMDC-139585],78.1%
12,O=C(Cc1cc(=O)oc2cc(O)ccc12)N1CCC(CN2CCC(c3c[nH]c4ccccc34)CC2)CC1 [TCMDC-139881],9.393%
13,c1ccc2oc(-c3cc4ccncc4cc3OC3CCNCC3)cc2c1 [TCMDC-134160],92.38%
14,FC(F)(F)c1ccc2nccc(NN=Cc3ccccc3)c2c1 [TCMDC-142024],-3.615%
15,COc1ccc2nccc([C@@H](O)CN3CCC(NCc4cc5cc(C)ccc5s4)CC3)c2c1 [TCMDC-140682],12.73%
16,Cn1c(Nc2cc(C(C)(C)C)on2)nc2cc(Nc3ccnc(Nc4cccc(S(=O)(=O)N5CCOCC5)c4)n3)ccc21 [TCMDC-134098],97.72%
17,COc1cccc(CCNc2nc(NCc3ccccc3)c3cc(OC)c(OC)cc3n2)c1 [TCMDC-135267],71.62%
18,Cc1cccn2c(=O)c3cc(C(=O)NCCN4CCOCC4)c(=N)n(CCc4ccccc4)c3nc12 [TCMDC-124570],5.032%
19,Cc1cc(N2CCOCC2)nc2ccc(NC(=O)c3cccc([N+](=O)[O-])c3)cc12 [TCMDC-123601],0.6281%
20,CCN(CC)CCCC(C)Nc1c2cc(OC)ccc2nc2cc(Cl)c([N+](=O)[O-])cc12 (stereo not shown) [TCMDC-138329],-1.262%
21,Fc1ccc(Nc2ccnc3cc(-c4cccc(CNCCN5CCOCC5)c4)ccc23)c(Cl)c1 [TCMDC-138414],41.76%
